Assay outcomes from PubChem.
Tb PFK block = blocks T. brucei phosphofructokinase; O15648; T. brucei PFK, ADP-Glo luminescence; Potency, µM (titrated, usually from 57.5 µM), usual class: inhibitors; 0.17% of 330,000 active; AID 485367; further: nearly all actives have a fitted effect of over 60% in size
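Activity is normalized to no-enzyme wells (full inhibition) and 1.25 nM enzyme wells (no inhibition). Reaction: 0.5 mM F6P, 0.1 mM ATP, 45 min RT, ADP-Glo luminescence; concentration-response curves fitted and classed by quality.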
GLP-1R inv ag = inverse agonists of human GLP-1 receptor; P43220; HEK293 GLP-1R CRE-luciferase, luminescence, 24 h; GLP-1R form is constitutively active; Potency, µM (titrated, usually from 38.3 µM), most hits filed as inhibitors; 1.6% of 410,000 active; AID 624417; further: nearly all actives have a fitted effect of over 55% in size
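Cells are plated, allowed 12 hours at 37 deg C, then treated with compounds for 24 hr before luciferase detection reagent is added and luminescence is read after 12 min at room temperature. The HEK293 line carries constitutively active GLP-1R with a cAMP-responsive reporter.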
Tb PGK inh = T. brucei PGK inhibition | P07378 | PGK/GAPDH coupled, Kinase-Glo luminescence, 60 min | Potency, µM (series often up to 57.5 µM), most hits filed as inhibitors | 0.043% of 380,000 active; further: nearly all actives have a fitted effect of over 60% in size
Target sequence (P07378 whole entry, looked up): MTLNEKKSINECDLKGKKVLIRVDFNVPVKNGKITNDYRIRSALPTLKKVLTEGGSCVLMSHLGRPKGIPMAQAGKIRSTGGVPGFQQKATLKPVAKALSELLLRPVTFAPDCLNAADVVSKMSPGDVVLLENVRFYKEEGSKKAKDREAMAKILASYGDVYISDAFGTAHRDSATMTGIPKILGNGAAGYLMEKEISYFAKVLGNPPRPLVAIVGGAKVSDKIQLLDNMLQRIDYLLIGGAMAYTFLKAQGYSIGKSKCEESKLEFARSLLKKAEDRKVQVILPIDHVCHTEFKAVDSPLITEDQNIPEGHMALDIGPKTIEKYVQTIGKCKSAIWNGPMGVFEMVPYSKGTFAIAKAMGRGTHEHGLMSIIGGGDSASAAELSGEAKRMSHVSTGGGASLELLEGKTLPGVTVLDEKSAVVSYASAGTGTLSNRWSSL
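Recombinant glycosomal PGK reaction used 1,3-bisphosphoglycerate generated in-well by GAPDH (100nM final) in 100mM TEA pH 7.6, 5mM MgCl2, 0.01% Tween-20. After 60 minutes at room temperature, ATP was read by Kinase-Glo Plus luminescence end-point.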
GLP1R cytotox = cytotoxicity in counter-screen for GLP-1R inverse agonists; Potency, µM (series often up to 38.3 µM), actives largely listed as inhibitors; 0.13% of 410,000 active; HEK293 cAMP-luciferase reporter cells, luminescence, 24 h;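 further: loss of luciferase light is scored as toxicity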
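Compound-treated cells are incubated 24 hr at 37 deg C under 5% CO2 after a 12 hour attachment period, then luciferase detection reagent is added and luminescence is measured following 12 min at room temperature; lowered signal indicates toxicity.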
GLP-1R agonist = activates the human GLP-1 receptor. Potency, µM (doses to about 45.6 µM), usual class: activators. HEK293 GLP-1R CRE-luciferase, luminescence, 4-6 h; cells express a hypersensitive GLP-1R form. P43220. 0.007% of 380,000 active
Pin1 inh = blocks the human prolyl isomerase Pin1; AID 504891; 0.009% of 390,000 active; Q13526; Potency, µM (series often up to 115 µM), hits mostly inhibitors; Pin1 FP peptide displacement, HiFluor488, 10 min; active means well fitted inhibition curve with a large enough effect in the polarisation, with a control signal flat, not every such curve was filed as active; inconclusive means small, poorly fitted or top-dose-only effect, or effect the other way, or a change in a side signal; inactive means no such curve, though single readings can be large or run the other way; the % refers to the polarisation
Target sequence (Q13526 whole entry, looked up): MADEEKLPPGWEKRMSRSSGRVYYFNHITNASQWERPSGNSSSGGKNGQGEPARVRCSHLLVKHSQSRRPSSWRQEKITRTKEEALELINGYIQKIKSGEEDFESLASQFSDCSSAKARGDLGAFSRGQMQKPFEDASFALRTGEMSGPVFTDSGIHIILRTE
A number is an active result; – = inactive; ? = inconclusive; · = not tested or not shown; [ ] = remark or other dose. Rows were chosen to be rich in hits. Some 1.8% of all compounds tested hit in one or more screens of this group. Unless noted, the call rests on the fitted dose curve; in most records, active means well fitted curve in the direction sought with a large enough effect; inconclusive means small, poorly fitted or top-dose-only effect, or another doubt; inactive means no such curve, though single readings can be large; an effect the other way counts as inactive or inconclusive.

SMILES	Tb PFK block	GLP-1R inv ag	Tb PGK inh	GLP1R cytotox	GLP-1R agonist	Pin1 inh
Cc1cc(C)cc(C(=O)NCCc2csc(-c3ccc(C(F)(F)F)cc3)n2)c1	·	–	–	–	·	–
Cn1c(CO)cnc1SCC(=O)c1ccc(Cl)cc1	–	7.08µM	–	–	–	–
C=C(C)CNC(=S)N/N=C/c1ccc(N2CCOCC2)cc1	–	10µM	–	?	–	–
c1ccc(Nc2nc(NCc3ccco3)c3ccccc3n2)cc1	–	2.2µM	–	?	–	–
CCOC(=O)c1c(NC(=S)N2CCOCC2)sc2c1CCN(C(=O)OCC)C2	–	10µM	–	?	–	–
Cc1cc(N)c2cc(NC(=O)/C=C/c3ccccc3Cl)ccc2n1	?	11.2µM	–	–	–	–
Cc1ccc(C(=O)c2cn(Cc3c(F)cccc3Cl)c3nc(C)ccc3c2=O)cc1	·	–	–	–	–	–
Cc1nn(-c2nc3ccccc3n2Cc2ccccc2)c2c1C(=O)CC(C)(C)C2	·	2.24µM	–	–	–	–
Cc1cccc(CN2CCC(CNC(=O)Cn3ncc4c([nH]c5ccc(C)cc54)c3=O)CC2)c1	·	–	–	–	·	–
CN(C(=O)CO)c1c(I)c(C(=O)NCC(O)CO)c(I)c(C(=O)NCC(O)CO)c1I (stereo not given)	·	·	·	·	–	·
COc1ccc(NC(=O)N(C)[C@H]2C[C@H]3c4[nH]c5ccc(-c6ccc7c(c6)OCO7)cc5c4CCN3C[C@H]2[C@H](C)O)cc1	·	?	–	?	–	·
CN(CC1(C)CCCO1)S(=O)(=O)c1ccc(Cl)c(S(N)(=O)=O)c1 (stereo not given)	·	·	·	·	–	·
O=C(CC(O)(CC(=O)OCc1ccccc1)C(=O)OCc1ccccc1)OCc1ccccc1	·	8.91µM	–	–	–	–
CC1(C)CC(NS(=O)(=O)c2ccc(C(C)(C)C)cc2)CC(C)(C)N1	–	3.55µM	–	–	–	–
CC(C)COC(=O)N(C)c1ccc(C(O)(C(F)(F)F)C(F)(F)F)cc1	–	8.91µM	–	–	–	–
Cc1ccc(CCNC(=O)c2ccc3c(c2)N(Cc2ccc(F)cc2)CCS3)cc1	·	–	–	–	·	–
O=S(=O)(Nc1nc2ccccc2nc1Nc1cccc(S(=O)(=O)N2CCCCC2)c1)c1ccccc1	–	11.2µM	–	–	–	·
CC(C)n1ncc2c(C(=O)NCCOc3ccccc3F)cc(C3CC3)nc21	–	?	–	–	–	–
Cc1cc(C)nc(-n2nc(C)cc2NC(=O)CN2CCC(C)CC2)n1	–	?	–	5.01µM	–	–
N#Cc1cc2ccccc2nc1SCC(=O)NC1CC1	–	–	–	–	–	–
Cc1cc(N2C(=O)c3ccccc3C2=O)n[nH]1	·	·	·	·	·	–
COC(=O)c1c(C)sc(-c2c(-c3ccc(F)cc3)[nH]c3[nH]c(=O)[nH]c(=O)c23)c1O	·	–	·	–	·	–
Cc1c(C(=O)NCC(c2ccco2)N2CCCC2)sc2ccccc12 (stereo not given)	–	8.91µM	–	–	–	–
CCN1CCN(S(=O)(=O)c2ccc(Cl)c(C(=O)Nc3ccccc3N3CCCCC3)c2)CC1	–	10µM	–	–	–	–
NC(=O)CSc1ncc(-c2ccc([N+](=O)[O-])cc2)[nH]1	–	–	–	–	–	–
SMILES	Tb PFK block	GLP-1R inv ag	Tb PGK inh	GLP1R cytotox	GLP-1R agonist	Pin1 inh
Cc1cc(SCC(=O)NC2CC2)nc2ccccc12	–	–	–	–	–	–
COc1ccc(/C=N/n2c(C)nc3ccccc3c2=O)cc1	–	–	–	–	–	–
O=C(Nc1nc(Nc2cc(F)cc(F)c2)nc(NC2CCCC2)n1)OCc1ccccc1	·	·	·	·	·	–
O=[N+]([O-])c1cccc(C=NNc2ccccc2)c1	·	?	–	–	–	–
CCOC(=O)c1c(NC(=O)/C=C/C(=O)O)sc(C)c1-c1ccc(Cl)cc1	–	5µM	–	?	–	–
CCCN1/C(=C2/SC(=S)N(CC)C2=O)C=Cc2ccccc21	–	?	–	?	–	–
S=C(CSc1ccccc1)Nc1cccc2ccccc12	·	6.3µM	–	?	–	·
COc1ccc(C)cc1NC(=O)C1CCN(C(=O)c2ccc(C(C)(C)C)cc2)CC1	–	8.9µM	–	–	–	–
O=C(CSc1ccccc1C(=O)O)c1ccc(Cl)cc1	–	–	–	–	–	–
CCN(CC1COc2ccccc2O1)C(=S)NCCCN(C)C (stereo not given)	–	7.08µM	–	–	–	–
Cc1cccc(N2CCN(C(=O)Cn3nc(C)c4sc5ccccc5c4c3=O)CC2C)c1 (stereo not given)	·	–	–	–	·	–
CC(=O)Nc1ccc(S(=O)(=O)NC(C)C(=O)NCC(c2ccco2)N2CCCCC2)cc1 (stereo not given)	–	–	–	–	–	–
CCCCC[C@H](C)N1C[C@H](COCc2ccccc2)Oc2cc(N3CC[C@@H](N(C)C)C3)ccc2S1(=O)=O	·	?	·	?	–	·
CCCNC(=O)C(Cc1ccccc1F)NC(=O)c1ccc(C#N)cc1 (stereo not given)	–	–	–	–	–	–
Cc1ccc2cc3c(NS(=O)(=O)c4cccc5nonc45)nn(CC(C)C)c3nc2c1	–	10µM	–	–	–	–
COc1cccc(-c2csc(-c3c(N)c(C(=O)c4ccc5c(c4)OCO5)n4ccccc34)n2)c1	·	–	·	–	·	?
Cn1c2cc(S(C)=O)sc2c2cnn(Cc3cccc(O)c3)c(=O)c21 (stereo not given)	·	·	·	·	·	–
CCOC(=O)c1c(NC(=O)Nc2ccc(Cl)cc2)sc(C)c1C	–	–	–	–	–	–
O=C(Cc1ccc(F)cc1)NCCS(=O)(=O)N1CCN(c2cccc(Cl)c2)CC1	–	10µM	–	–	–	–
NCCC(=O)Nc1cccc(-c2nn3c(=O)cc(N4CCNCC4)nc3s2)c1	·	·	·	·	·	–
CCOn1c(-n2nc(C)cc2C)nc2ccccc2c1=O	–	–	–	–	–	–
CC(OC(=O)c1cccs1)C(=O)NC1CCCCC1C (stereo not given)	–	–	–	–	–	–
CCS(=O)(=O)Nc1ccc(-c2cc(-c3ccccc3)c3cc(C)ccc3n2)cc1	–	7.08µM	–	–	–	–
Cc1cc(O)c(/C=N/Nc2ccc(F)cc2)c(=O)o1	–	1.78µM	–	?	–	–
CS(=O)(=O)NC(=O)CCC/C=C\C[C@H]1C(=O)C[C@@H](O)[C@@H]1/C=C/[C@@H](O)COc1ccccc1	·	·	·	·	–	·
CC(=O)Nc1ccc(S(=O)(=O)N2CCN(S(=O)(=O)c3c(F)cccc3F)CC2)cc1	·	·	·	·	·	–
Cn1cc(CNCc2ccccc2OCC(O)CN2CCc3ccccc3C2)cn1 (stereo not given)	–	8.9µM	–	?	–	–
Cc1ccccc1CN1CCN(S(=O)(=O)c2ccc(Cl)s2)CC1	–	10µM	–	–	–	–
